Experimental data: PubChem BioAssay AID803 (The Scripps Research Institute Molecular Screening Center, 2007)
The whole screen tested about 140,000 compounds, of which about 680 (0.49%) were called active. No stated cut-off is given here; in the data, active means activation above about 5% (passing the limit was not always enough); inactive means the rest. Shown is part of a subset that was picked to be rich in actives.

target: Galanin receptor type 2 (Homo sapiens) (UniProt O43603); assay: GALR2 receptor agonists, primary screen, cell-based (AID 803); conditions: GALR2-expressing cells, agonist activation read-out; at 5.6 µM; hits give high values;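 further: 0% = vehicle buffer wells and 100% = reference agonist at full effect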
Sequence (O43603 whole entry, looked up): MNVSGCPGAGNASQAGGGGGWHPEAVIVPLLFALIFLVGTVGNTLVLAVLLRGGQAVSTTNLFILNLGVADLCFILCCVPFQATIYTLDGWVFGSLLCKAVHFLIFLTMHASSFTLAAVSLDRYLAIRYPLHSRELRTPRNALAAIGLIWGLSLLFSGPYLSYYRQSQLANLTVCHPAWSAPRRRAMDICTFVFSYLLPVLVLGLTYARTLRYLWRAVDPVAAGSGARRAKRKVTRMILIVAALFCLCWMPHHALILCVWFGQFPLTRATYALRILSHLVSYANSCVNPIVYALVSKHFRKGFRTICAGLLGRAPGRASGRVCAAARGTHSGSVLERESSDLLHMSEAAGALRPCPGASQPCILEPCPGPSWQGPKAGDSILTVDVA

activation, inactive:
CCCCN1C(=O)c2ccc(C(=O)Nc3ccc(S(=O)(=O)N(C)C)cc3)cc2C1=O -1.35%
CC(C)(C)SCCNC(=O)c1cccc([N+](=O)[O-])c1 -0.73%
O=C(NN1C(=O)C2C3C=CC(C3)C2C1=O)c1ccco1 (stereo unspecified) -0.17%
CCC(c1nnnn1C1CCCC1)N(Cc1cccs1)Cc1cc2cccc(C)c2[nH]c1=O (stereo unspecified) -1.09%
COc1ccc(Nc2nc(N)nc(CSC(=S)N3CCC(C)CC3)n2)cc1 0.01%
CNC(=S)NNC(=O)c1sccc1OCc1ccccc1 -1.56%
COc1ccc(C(=O)Cn2nnc(-c3ccc(N4CCOCC4)cc3)n2)cc1OC -0.59%
O=C1N(c2ccc(Cl)cc2)C(c2ccc(Cl)cc2)N2CCCN12 (stereo unspecified) -0.59%
CCO/N=C(/C)c1c(O)cc(-c2ccccc2)n(-c2ccccc2)c1=O 0.26%
COc1cc(NC(=S)NNC(=O)CC(C)C)c(OC)cc1Cl -0.97%
CCn1c(SCc2ccc(C)cc2)nnc1-c1nn(-c2ccccc2)ccc1=O -0.25%
CCCCOc1ccc(C(=O)NCc2ccncc2)cc1 -0.14%
COC(=O)c1cc2nc(-c3ccccc3)cc(C(F)(F)F)n2n1 -0.55%
CCC(=O)Nc1c(S(=O)(=O)c2ccccc2)c2nc3ccccc3nc2n1Cc1ccccc1 2.15%
FC(F)(F)c1cc(-c2cccs2)nc(NCc2ccco2)n1 -1.85%
CCOc1cc(C2C(C(=O)OC)=CN(C3CCCC3)C=C2C(=O)OC)cc(Br)c1O 2.25%
CC(=O)NCCC(=O)Nc1nc(C)c(Cc2ccc3c(c2)OCO3)s1 -0.64%
Cc1cccc2cc(CN(Cc3cccs3)C(c3nnnn3C3CCCC3)C(C)C)c(=O)[nH]c12 (stereo unspecified) -1.34%
O=C(Nc1ccccc1F)c1ccccc1-c1ccc(C(F)(F)F)cc1 -0.53%
COc1cc(/C=N/n2c(C)n[nH]c2=S)ccc1OCc1ccccc1 1.11%
O=C(Cn1nnc(-c2ccccc2)n1)NCc1ccccc1 -0.65%

activation, active:
CCN(C(=O)CSc1ncn[nH]1)c1cccc2ccccc12 144%
Cc1csc(NC(=O)c2ccc(-c3ccc(Cl)cc3Cl)o2)n1 8.53%
Cc1ccc(Cc2c(C)nc3nc(SCC(=O)NCCN4CCOCC4)nn3c2C)cc1 24.8%
COC(=O)c1ccc(NC(=O)C(C)N2C(=O)c3ccccc3C2=O)cc1 (stereo unspecified) 8.37%
O=C1COc2ccc(NC(=O)N3CCN(c4ccc(F)cc4)CC3)cc2N1 12.7%
